ABHD5 PLIN5 PPI – inhibitors of human ABHD5-perilipin-5 interaction. AID 602281. inhibition, % at 4 µM. Split G. princeps luciferase complementation, luminescence, 4 h. actives 0.78% (n = 360,000);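 active = inhibition above the mean inhibition across every tested compound plus 3 SD, cut at about 22% in these data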;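 note: 0% = DMSO only wells and the 100% control is not disclosed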
Target sequence (Q00G26 whole entry, looked up): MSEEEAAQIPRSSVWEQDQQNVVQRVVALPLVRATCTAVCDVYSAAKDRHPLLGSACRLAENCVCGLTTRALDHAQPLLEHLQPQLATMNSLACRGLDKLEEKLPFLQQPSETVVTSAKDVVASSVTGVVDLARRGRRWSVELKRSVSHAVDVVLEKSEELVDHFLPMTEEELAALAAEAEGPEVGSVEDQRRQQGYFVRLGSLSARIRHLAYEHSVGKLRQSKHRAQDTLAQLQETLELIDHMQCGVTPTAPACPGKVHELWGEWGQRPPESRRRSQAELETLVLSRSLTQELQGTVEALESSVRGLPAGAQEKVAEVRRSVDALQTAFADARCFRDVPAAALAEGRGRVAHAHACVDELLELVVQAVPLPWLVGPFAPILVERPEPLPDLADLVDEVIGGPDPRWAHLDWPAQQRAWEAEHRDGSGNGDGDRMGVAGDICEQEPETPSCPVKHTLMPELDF
Target sequence (Q8WTS1 whole entry, looked up): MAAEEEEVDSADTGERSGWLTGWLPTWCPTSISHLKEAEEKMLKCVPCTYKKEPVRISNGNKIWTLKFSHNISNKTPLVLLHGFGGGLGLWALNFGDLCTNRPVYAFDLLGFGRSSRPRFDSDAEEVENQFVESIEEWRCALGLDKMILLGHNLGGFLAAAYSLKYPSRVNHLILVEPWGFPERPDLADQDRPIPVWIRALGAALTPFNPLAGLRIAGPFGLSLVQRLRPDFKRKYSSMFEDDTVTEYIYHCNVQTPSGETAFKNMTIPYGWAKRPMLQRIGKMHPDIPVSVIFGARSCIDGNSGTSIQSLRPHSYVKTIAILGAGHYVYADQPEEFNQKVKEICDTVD
HIF-2a block – blocks HIF-2a reporter activity; actives 0.72% (n = 360,000); inhibition, % at 18.8 µM; 786-0 RCC cells HIF-2a reporter, luciferase luminescence, overnight;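 active = inhibition of the luminescence signal of 40% or more relative to plate controls, in a single-dose primary screen at 18.75 µM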
Peg3 prom inh-1 – inhibitors of Peg3 promoter. HeLa PEG-Prom luciferase reporter, luminescence, overnight. inhibition, % at 20 µM. actives 1.7% (n = 360,000). AID 588405;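 active = inhibition of at least 50% at 20 µM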
KKLEB tox – counter-screen for CF NF-kB inhibitors: cytotoxicity. AID 602141. KKLEB CF airway cells viability, ATPlite luminescence, overnight; active compounds read low; cells stimulated with P. aeruginosa culture filtrate. actives 0.36% (n = 360,000). activity change (cytotoxicity), % at 5 µM;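 active = corrected activity change at or below -50% at 5 µM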
MITF TRPM1 inh – MITF TRPM1 promoter inhibition in SK-MEL-5 cells; SK-MEL-5 TRPM1 promoter luciferase, 24 h; AID 488899; actives 0.83% (n = 330,000); inhibition, % at 12.5 µM;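 active = mean inhibition across replicates of 60% or more, whatever share of single replicates reaches that level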
CF NFkB inh – inhibitors of cystic fibrosis induced NF-kB. KKLEB NF-kB-GFP reporter, PAF-induced, GFP fluorescence overnight. inhibition, % at 5 µM. actives 0.86% (n = 360,000). AID 588850;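 active = at least 50% inhibition at 5 µM, scaled per plate between neutral and stimulator controls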;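 note: PAF is a Pseudomonas aeruginosa culture filtrate used as stimulus; plate controls were PAF-stimulated DMSO wells for no effect and unstimulated DMSO wells for full effect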
Peg3 prom inh-2 – confirmation of Peg3 promoter inhibitors; inhibition, % at 20 µM; HeLa PEG-Prom luciferase reporter, luminescence, overnight; actives 84% (n = 1,300); AID 602417; shares compounds with Peg3 prom inh-1;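 active = at 20 µM dose, 40% or more inhibition averaged across four replicates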
* hit, by the source's call; x = not tested or not shown. Compounds with a hit are over-represented: about 3% of the library has one in this group of screens.

SMILES	ABHD5 PLIN5 PPI	HIF-2a block	Peg3 prom inh-1	KKLEB tox	MITF TRPM1 inh	CF NFkB inh	Peg3 prom inh-2
Cc1ccc(NC(=O)c2cc(-n3cnnc3)ccc2Cl)cc1	1.3	9.4	5.7	6.1	5.1	-7.5	x
Cc1cccc(OCC(=O)NNc2c3ccccc3nc3ccccc23)c1	-2.8	15.2	47.9	-6.2	9.3	-34.5	x
O=C(/C=C\Nc1ccc2c(c1)OCO2)c1ccccn1	0.7	71.4*	84.6*	-54.5*	75.3*	-16.7	71.2*
COc1ccc(OC)c(NC(=O)c2cc3c(Cl)nc4ccccc4c3s2)c1	3.6	6.3	64.5*	-26.4	8.4	18.2	20.1
CC(C)C1=CC(=Nc2ccc(S(N)(=O)=O)cc2)C=C(C(C)C)C1=O	-3.0	21.6	20.7	14.6	10.8	0.4	x
N/C(=N\OC(=O)c1ccccc1Cl)c1ccccn1	3.7	30.1	59.2*	-36.9	66.3*	-17.0	6.1
COc1ccc(CC(=O)N(Cc2ccccc2)c2ccccc2)cc1S(=O)(=O)N1CCOCC1	7.6	8.6	56.3*	-9.4	6.4	-9.4	47.4*
CCC(c1ccc(O)c(O)c1)C(CC)c1ccc(O)c(O)c1 (stereo not given)	14.0	78.6*	100.3*	-21.2	0.6	84.1*	97.7*
O=C(Nc1ccccc1)c1nc[nH]c1C(=O)NCCCCCCNC(=O)c1[nH]cnc1C(=O)Nc1ccccc1	3.3	4.7	61.6*	-7.6	13.2	7.4	56.8*
CCC(=O)NC(c1cccs1)c1cc(Cl)c2cccnc2c1O (stereo not given)	5.8	21.5	56.0*	7.0	52.1	-0.6	58.4*
CN(C)CCCNc1ncnc2oc(-c3ccccc3)c(-c3ccccc3)c12	1.9	-6.4	97.0*	-12.6	0.6	8.0	96.6*
CCN1CCN(c2oc(-c3ccccc3)nc2S(=O)(=O)c2ccc(C)cc2)CC1	6.8	-9.9	-1.8	-1.0	-5.7	-12.8	x
O=C(C[C@H]1CC[C@@H](NS(=O)(=O)c2ccccc2)[C@@H](CO)O1)NCc1ccc(Cl)c(Cl)c1	-2.4	-8.0	x	x	x	x	x
Cc1c(C)c2cccnc2c2ncccc12	-7.9	-15.0	56.6*	-28.4	82.8*	12.6	42.8*
COc1cc(/C=C2\CCC(C3CCCC3)C2=O)cc(OC)c1OC (stereo not given)	-0.7	-196.4	-70.6	-7.7	-44.8	-27.2	x
Cc1[nH]n(-c2nc(-c3ccc(Cl)cc3)cs2)c(=O)c1N=Nc1ccc(O)cc1	1.1	-103.9	54.2*	-3.2	38.9	16.8	-41.8
CCOC(=O)c1cccc(Nc2nc(-c3cccnc3)nc3ccccc23)c1	-5.8	-8.4	63.2*	-13.5	19.7	12.0	90.3*
CCCCNC(=O)c1nc(C2CCNCC2)oc1-c1cccc(C(F)(F)F)c1	1.8	-8.1	x	x	x	x	x
Cn1c(CC(=O)Nc2ccccc2F)nnc1SCC(=O)Nc1nccs1	-8.5	3.6	2.3	-0.4	4.5	-4.5	x
CCOC(=O)c1cc(-c2ccccc2C)n(CC2CC(c3cccc([N+](=O)[O-])c3)=NO2)n1 (stereo not given)	6.8	28.0	32.3	-9.2	-0.1	22.8	x
CC(=O)NC(c1ccccc1)c1cc(Cl)c2cccnc2c1O (stereo not given)	6.7	15.9	51.4*	12.8	23.2	-3.6	65.3*
CCCCCN1C=CC(=C2C(=O)c3ccccc3C2=O)C=C1	0.4	88.2*	103.1*	-82.4*	99.1*	-5.3	90.6*
Nc1nonc1-n1nnc(C(=O)N/N=C/c2cc(Br)ccc2O)c1CNc1ccccc1	-3.9	2.8	55.7*	-31.7	27.7	26.2	71.5*
COCCn1c(C)cc(C(=O)COC(=O)c2cc3c(s2)CCC3)c1C	9.4	-144.5	-219.9	7.3	-11.9	0.4	x
Cc1c(C(=O)Nc2ccc(S(=O)(=O)N(C)C3CCN(C)CC3)cc2)oc2c(Cl)cccc12	11.3	-27.4	99.3*	-30.5	79.3*	-10.0	98.7*
SMILES	ABHD5 PLIN5 PPI	HIF-2a block	Peg3 prom inh-1	KKLEB tox	MITF TRPM1 inh	CF NFkB inh	Peg3 prom inh-2
COc1ccc(CCN2C(=O)CSC2=Nc2ccc(C)cc2C)cc1OC	1.5	14.9	7.7	-8.6	4.1	21.7	x
CCOc1ccc(-c2nnc(SCC(=O)NC(C)(C)C)nc2-c2ccc(OCC)c(OC)c2)cc1OC	1.8	20.8	14.6	0.0	22.7	15.2	x
COc1cccc(-c2cnc3c(NC=O)cc(-c4cccc(C(=O)N(C)C)c4)cn23)c1	12.9	-0.4	54.9*	-8.3	x	-37.3	54.4*
Cc1[nH]nc(S(=O)CC(=O)O)c1[N+](=O)[O-] (stereo not given)	-1.5	24.4	50.6*	-3.8	-8.8	-16.9	26.5
CN1CCC(NC(=O)c2cc(-c3cccc(Br)c3)nc3ccccc23)CC1	14.2	-19.1	105.3*	-3.8	-4.4	-11.1	78.9*
O=c1[nH]c(=O)n(Cc2ccco2)c2c1C(C(F)(F)F)(C(F)(F)F)N=C(CCC1CCCCC1)N2	-1.4	18.0	44.4	-19.2	14.1	21.3	x
COC(CNC(=O)c1ccc2c3c(onc13)-c1ccccc1C2=O)OC	-9.0	-168.9	101.8*	-1.5	80.0*	-2.1	99.3*
CCCCn1c(/C=N/Nc2nc3ccccc3[nH]2)nc2ccccc21	-2.3	-135.0	-28.9	-6.4	8.8	2.1	x
Cc1csc2nc(COC(=O)c3ccc(Cl)c([N+](=O)[O-])c3)cc(=O)n12	-1.4	4.6	59.2*	-11.2	33.7	26.4	-1.2
COc1ccc(/C=C/C(=O)NCCCNC(=O)/C=C/c2ccc(OC)c(OC)c2)cc1OC	3.9	17.9	18.5	-4.4	1.1	1.0	x
O=C(Nc1nc(-c2ccc3ccccc3c2)cs1)c1ccc(N2C(=O)CCC2=O)cc1	-1.3	-8.6	55.8*	-12.1	20.4	18.0	17.2
Cc1c(NC(=O)/C=C/c2ccc(S(=O)(=O)N3CCOCC3)cc2)c(=O)n(-c2ccccc2)n1C	1.4	10.3	25.5	16.3	5.0	-6.0	x
CN1CCC(N(C)S(=O)(=O)c2ccc(NC(=O)COc3ccc(Br)cc3Cl)cc2)CC1	8.1	3.3	70.8*	-14.8	-15.2	10.4	70.6*
O=C(Nc1ccccc1)c1nc[nH]c1C(=O)NCCCNC(=O)c1[nH]cnc1C(=O)Nc1ccccc1	-2.7	0.7	62.7*	-29.2	4.5	17.1	46.3*
CC(=O)c1ccc(NC(=O)CSc2nc(Nc3ccccc3)nc(N3CCOCC3)n2)cc1	-0.1	24.9	1.9	-15.8	-16.2	15.8	x
CS(=O)(=O)c1ccc(Nc2nc(C(N)c3ccccc3Cl)cs2)cc1 (stereo not given)	-4.3	16.9	17.6	3.7	x	-5.5	x
Cc1ccc(C)c(CN2CCC(CNC(=O)Nc3ccc(F)c(Cl)c3)CC2)c1	1.4	7.6	67.6*	-14.7	36.8	15.5	98.3*
Cn1c(=O)c2cc(NC(=O)Nc3cccnc3)ccc2n1-c1ccc(C(C)(C)C)cc1	-6.5	0.7	36.9	-4.1	x	29.6	x
COc1cccc(/C=N/NC(=O)CN(CCc2ccccc2)S(=O)(=O)c2ccc(NC(C)=O)cc2)c1	3.1	20.1	5.3	0.8	-13.8	5.9	x

Bioassay records as filed in PubChem BioAssay.
